Results on five molecules are retold here after PubChem BioAssay.

Assay [1] is described as follows: inhibitors of TNFa-induced NFkB p65 translocation, primary screen, imaging, HUVEC, MLSMR starter and 10KST1 sets (AID 438;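 active means inhibition above 20% together with a positive visual image hit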;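 further: compound added about 3h40 before a 20 min TNFalpha stimulation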;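 on inhibition: signal is the nuclear over cytoplasmic p65 intensity ratio per well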). Conditions: HUVEC TNFa-induced p65 nuclear translocation; cell count: measured here: nuclei count (cytotoxicity indicator), at 2.08 µM; inhibition: at 2 µM, stronger effect = higher value, 0% TNFa-plus-vehicle, 100% no-TNFa wells.
A short description of assay [2]: inhibitors of mutant huntingtin aggregation, primary screen, imaging, exon1htt(103Q)mCFP cells, high-content imaging (AID 483;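 active means visual image review flags a hit and inhibition of aggregation exceeds 20%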;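 further: compound exposure lasted 3 days before fixation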;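 on nuclei count: percent of the per-plate median nuclei count of sample wells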). Conditions: exon1htt(103Q)mCFP cell line, aggregate imaging, at 2 µM; inhibition of aggregation: stronger effect = higher value; nuclei count: measured here: cell count, toxicity.
The nature of assay [3]: inhibitors of E-selectin induction by TNFa, primary screen, imaging, HUVEC, immunofluorescence, MLSMR starter and 10KST1 sets (AID 487).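 On inhibition: signal is fraction of cell area covered by stained E-selectin grains.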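 On nuclei count: 100% = median nuclei count of all wells on the same plate.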 As to conditions: HUVEC TNFalpha-induced E-selectin immunofluorescence imaging, at 2 µM; inhibition: stronger effect = higher value; nuclei count: measured here: cell number, toxicity.
Assay [4] in a line: DUSP6 inhibitors restoring Erk phosphorylation by chemical complementation, primary imaging in DUSP6-transfected HeLa (AID 609;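 active means compounds giving at least 50% inhibition in the cell-based MKP-3 phosphatase rescue imaging test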;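 on inhibition: phospho-Erk level distribution per well compared with pooled transfected vehicle control wells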). As to conditions: HeLa MKP-3 transfected, phospho-Erk imaging KS statistic, at 10 µM, cells stimulated with TPA for 15 min.
In assay [5] the target is Dual specificity protein phosphatase 6 (Homo sapiens) (UniProt Q16828). Described as above. As to conditions: HeLa MKP-3 transfected, phospho-Erk imaging KS statistic; at 10 µM; stronger effect = higher value; cells stimulated with TPA for 15 min.
Dual specificity protein phosphatase 6 (Homo sapiens), sequence (Q16828 whole entry, looked up): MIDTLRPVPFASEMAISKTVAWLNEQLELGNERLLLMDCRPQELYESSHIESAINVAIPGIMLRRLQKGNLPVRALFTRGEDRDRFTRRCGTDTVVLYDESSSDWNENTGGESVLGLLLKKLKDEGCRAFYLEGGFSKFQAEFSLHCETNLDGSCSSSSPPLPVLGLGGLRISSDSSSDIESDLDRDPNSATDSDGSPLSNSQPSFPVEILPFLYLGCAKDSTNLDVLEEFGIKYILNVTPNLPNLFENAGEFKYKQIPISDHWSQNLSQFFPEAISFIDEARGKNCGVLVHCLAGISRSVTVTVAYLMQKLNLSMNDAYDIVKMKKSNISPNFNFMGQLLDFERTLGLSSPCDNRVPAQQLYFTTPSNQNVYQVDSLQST
The target in assay [6] is Voltage-gated potassium channel subunit beta-2 (Rattus norvegicus) (UniProt P62483). The assay is described as follows: KvBeta enzyme negative modulators, primary screen, biochemical, NADPH fluorescence (AID 622;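 active means fluorescence slope higher than the sample average by over 3 SD, cut at about -0.22 in these data, passing the limit was not always enough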;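 further: slope of raw intensity against log time taken from 70 to 1610 s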). Conditions: recombinant KvBeta, 4-cyanobenzaldehyde reduction, at 10 µM, stronger effect = higher value.
Voltage-gated potassium channel subunit beta-2 (Rattus norvegicus), sequence (P62483 whole entry, looked up): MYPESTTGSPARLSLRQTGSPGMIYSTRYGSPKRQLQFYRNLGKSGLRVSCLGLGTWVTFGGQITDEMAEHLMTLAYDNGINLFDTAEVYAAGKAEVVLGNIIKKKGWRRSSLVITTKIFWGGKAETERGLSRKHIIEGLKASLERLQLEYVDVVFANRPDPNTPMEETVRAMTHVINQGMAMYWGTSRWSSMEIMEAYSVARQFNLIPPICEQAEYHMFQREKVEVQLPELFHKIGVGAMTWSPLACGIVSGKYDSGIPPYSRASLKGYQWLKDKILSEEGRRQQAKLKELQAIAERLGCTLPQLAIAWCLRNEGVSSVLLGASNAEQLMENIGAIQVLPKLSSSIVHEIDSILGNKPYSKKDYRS
Assay [7] shares this target. The experiment in a line: KvBeta positive modulators, primary screen, biochemical, NADPH fluorescence (AID 623;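 active means NADPH fluorescence slope more negative than the mean of all samples by about 3 SD, 99.7% confidence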;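 further: fluorescence intensity change per second fitted from 20 to 320 s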). As to conditions: Recombinant KvBeta, NADPH fluorescence decrease slope, 10 min; at 10 µM; stronger effect = lower value.
Assay [8] addresses Alpha-2C adrenergic receptor (Homo sapiens) (UniProt P18825). The experiment in a line: modulators of alpha2C/GIRK thallium flux, primary screen, cell-based, HEK293 alpha2C/GIRK1/2 (AID 624;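 active means fluorescence slope after compound addition differing from the mean of all screened samples at 99.7% confidence, in either direction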;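 further: slope of fluorescence ratio to pre-addition baseline per second over 15 to 24 s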). As to conditions: thallium flux BTC fluorescence, at 10 µM, actives lie on both sides.
Assay [9] concerns the target Muscarinic acetylcholine receptor M4 (Homo sapiens) (UniProt P08173). The experiment in a line: compounds altering M4/GIRK thallium flux, either direction, primary screen, M4 allosteric agonist project, cell-based, HEK293 M4/GIRK, BTC-AM (AID 625;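 active means fluorescence slope after compound addition differing from the mean of all tested samples at 99.7% confidence, mostly higher but some lower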;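 further: thallium influx through GIRK channels coupled to M4 in HEK293 cells with BTC-AM dye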). Conditions: at 10 µM, actives lie on both sides.
Assay [10] can be described thus: inhibitors of larval lipid processing in zebrafish, primary screen, whole organism, PED6 fluorescence, gall bladder and intestine (AID 686;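 active means a full or partial loss of lipid-probe fluorescence in the fish gall bladder, intestine or both, judged by eye; inactive means no fluorescence loss, or compound toxic to the fish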;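 further: larvae 5 to 7 days old with five fish per well; signal comes from phospholipase A2 cleavage of quenched PED6 carried via bile; overnight exposure to compound and PED6 before scoring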). Conditions: Zebrafish larvae PED6 lipid processing, fluorescence scoring; screened at 20 µM (by protocol).
Assay [11] in a line: inhibitors of Chlamydomonas gravitaxis, primary screen, whole organism, Chlamydomonas reinhardtii, WT vs cilia-less mutant, absorbance, 96-well (AID 463189;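 active means inhibition at or above 50% relative to wild type and mutant plate controls; inactive means inhibition below 50%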;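 further: 0% = wild type cc124 cells in DMSO and 100% = ciliumless bld1 mutant cells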). Conditions: OD600 absorbance, 2 days, at 10 µM, stronger effect = higher value.
A short description of assay [12]: inhibitors of Sendai virus-induced IRF3 signaling, primary screen, TLR/RLR signaling modifier project, cell-based, Sendai virus stimulus, luciferase, 10K MLSCN set (AID 602276;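 active means inhibition at or above 50% at 10 µM; inactive means inhibition below 50%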;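 further: firefly luciferase from ISG56 promoter only with Renilla not read in this screen; 0% = Sendai virus plus DMSO and 100% = medium plus DMSO without virus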). As to conditions: HEK293 RL24 IRF3 luciferase reporter, at 10 µM, stronger effect = higher value.
A short description of assay [13]: inhibitors of poly I:C-induced TLR3 signaling, primary screen, cell-based, poly I:C stimulus, luciferase, 10K MLSCN set (AID 602277;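 active means inhibition of the reporter signal at or above 50%; inactive means inhibition below 50%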). Conditions: HEK293-TLR3 RL24 IRF3 luciferase reporter, at 10 µM, stronger effect = higher value. (Reporter assays use an easily measured gene product as a stand-in for the process of interest.)
The mark [14] stands for this setting: measured here: cell density z-score.
[15] abbreviates: measured here: nuclear c-Myc green intensity z-score.
Setting [16] is: measured here: nuclear pErk red intensity z-score, stronger effect = higher value.

Each structure is given as a SMILES string. The source made the active and inactive calls.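 How the source made its calls, unless noted: active means visually confirmed hit in the image check and inhibition above 20%; inconclusive means visually confirmed hit but inhibition not above 20%; inactive means no visual hit in the image check.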

Alpha-2C adrenergic receptor (Homo sapiens), sequence (P18825 whole entry, looked up): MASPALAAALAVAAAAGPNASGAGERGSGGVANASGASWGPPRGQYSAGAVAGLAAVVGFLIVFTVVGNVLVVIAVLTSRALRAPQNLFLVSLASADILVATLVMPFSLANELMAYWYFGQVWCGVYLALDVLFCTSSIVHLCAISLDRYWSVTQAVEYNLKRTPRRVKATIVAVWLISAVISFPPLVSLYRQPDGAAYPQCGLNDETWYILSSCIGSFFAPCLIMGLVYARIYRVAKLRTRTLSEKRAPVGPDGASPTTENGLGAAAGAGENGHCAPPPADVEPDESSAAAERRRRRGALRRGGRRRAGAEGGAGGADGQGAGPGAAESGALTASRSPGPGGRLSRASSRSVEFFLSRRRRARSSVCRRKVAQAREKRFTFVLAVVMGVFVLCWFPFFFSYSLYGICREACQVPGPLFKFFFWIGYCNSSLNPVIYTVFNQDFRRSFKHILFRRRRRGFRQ
Muscarinic acetylcholine receptor M4 (Homo sapiens), sequence (P08173 whole entry, looked up): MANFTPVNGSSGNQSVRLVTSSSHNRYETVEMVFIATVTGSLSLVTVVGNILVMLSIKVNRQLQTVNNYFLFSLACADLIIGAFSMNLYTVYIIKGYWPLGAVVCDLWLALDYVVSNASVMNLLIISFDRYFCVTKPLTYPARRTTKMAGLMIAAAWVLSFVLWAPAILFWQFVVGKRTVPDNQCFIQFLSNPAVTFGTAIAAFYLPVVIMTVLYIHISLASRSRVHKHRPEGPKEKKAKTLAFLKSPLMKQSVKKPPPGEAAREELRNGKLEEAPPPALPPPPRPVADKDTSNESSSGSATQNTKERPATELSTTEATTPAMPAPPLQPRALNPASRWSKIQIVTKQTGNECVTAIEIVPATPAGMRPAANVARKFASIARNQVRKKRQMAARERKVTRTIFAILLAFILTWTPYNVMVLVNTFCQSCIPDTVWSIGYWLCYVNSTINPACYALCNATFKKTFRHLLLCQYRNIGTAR

As a reminder, the inhibition is the change of the read-out against control, counted positive when it falls. With `CNC(=O)CC(C(=O)O)c1ccc(OC(C)C)cc1` (stereo not given), the cell count in [1] was determined as 649. Further, the inhibition in [1] is -0.5% (inactive); in [3], 21.1% (inactive); in [5] it was -2.09% (inactive); in assay [11] it was 2.81% (inactive); in assay [12], 12.9% (inactive); in assay [13], 19.4% (inactive). In addition, the inhibition of aggregation in assay [2] was 26.1% (inactive). The nuclei count in assay [2] stood at 89.4%; in assay [3] it was 125%. For the same molecule, the z-score is -0.892 in assay [4] (setting [14]), 0.826 in [4] (setting [15]) and 1.07 in assay [4] (setting [16]). The fluorescence slope was -0.454 (inactive) in assay [6] and 0.00492 (inactive) in assay [9]. The NADPH fluorescence slope in assay [7] was -4e-05 (inactive). Moreover, the slope in assay [8] is 0.00593 (inactive). The result in assay [10] was inactive.

Turning to `Cc1cc(C)c2c(N)c(C(=O)c3ccccc3)oc2n1`, the cell count in [1] is 544. The inhibition in assay [1] was -4.5% (inactive); in assay [3] it was -33.5% (inactive); in [5] it was -3.95% (inactive); in assay [11], 14.6% (inactive); in [12], -2.38% (inactive); in assay [13], -28.6% (inactive). The inhibition of aggregation in [2] is 6.6% (inactive). Further, the values for the nuclei count in assay [2] and in [3] were 96.6% and 134%, respectively. The values for the z-score in [4] (setting [14]), in assay [4] (setting [15]) and in assay [4] (setting [16]) were -0.541, 1.87 and 0.479, respectively. Also, the values for the fluorescence slope in assay [6] and in assay [9] were -0.437 (inactive) and 0.00618 (inactive), respectively. Also, in assay [7], the NADPH fluorescence slope is -2.9e-05 (inactive). The slope in assay [8] is 0.00545 (inactive). Further, the result in [10] was inactive.

With `CCN(CC)CCCN1C(=O)C(=O)/C(=C(/O)c2ccccc2)C1c1ccccn1` (stereo not given), the cell count in assay [1] was found to be 528. In addition, the inhibition in assay [1] is -5.4% (inactive); in [3], -45% (inactive); in assay [5], 7.7% (inactive); in [11], 8.25% (inactive); in [12], 2.69% (inactive); in [13], 1.93% (inactive). Also, the inhibition of aggregation in assay [2] was 5.1% (inactive). For the same molecule, the nuclei count in assay [2] is 104%; in assay [3], 121%. Further, the results for the z-score in assay [4] (setting [14]), in [4] (setting [15]) and in [4] (setting [16]) were 0.55, -1.39 and -0.0355, respectively. In addition, the fluorescence slope in [6] is -0.473 (inactive); in assay [9], 0.00518 (inactive). In assay [7], the NADPH fluorescence slope is -3.7e-05 (inactive). The slope in assay [8] is 0.00741 (inactive). Further, in assay [10], the result was inactive.

Consider `CN1CCN(c2nc3c(c(=O)n(C)c(=O)n3C)n2Cc2cccc3ccccc23)CC1`, for which the cell count in assay [1] was determined as 371. The inhibition in [1] is 4.9% (inactive); in [3], -77.4% (inactive); in assay [5], -13.1% (inactive); in [11], 28.5% (inactive); in assay [12] it was 9.16% (inactive); in [13] it was 19.8% (inactive). In addition, the inhibition of aggregation in assay [2] was 6.9% (inactive). In addition, the nuclei count in assay [2] is 109%; in assay [3], 102%. In addition, the z-score in assay [4] (setting [14]) is -0.546; in assay [4] (setting [15]), -0.191; in assay [4] (setting [16]) it was 0.82. Moreover, the fluorescence slope in [6] is -0.457 (inactive); in assay [9] it was 0.0044 (inactive). Also, the NADPH fluorescence slope in [7] is -6.9e-05 (inactive). For the same molecule, the slope in assay [8] was 0.00582 (inactive). For the same molecule, in [10], the molecule was called inactive.

On to `CC(C)C(=O)N1CCN(c2nc(-c3ccccc3)c3c(c2C#N)CCCC3)CC1`, for which the cell count in [1] was determined as 615. Further, the inhibition in assay [1] was -2.8% (inactive); in [3], -17.1% (inactive); in assay [5], -7.67% (inactive); in [11], 5.67% (inactive); in [12] it was -7.38% (inactive); in assay [13], 17.9% (inactive). In addition, in assay [2], the inhibition of aggregation was 0.5% (inactive). Further, the nuclei count was 89.1% in [2] and 122% in [3]. Also, the z-score was 0.333 in assay [4] (setting [14]), 0.332 in [4] (setting [15]) and -0.342 in assay [4] (setting [16]). The fluorescence slope in assay [6] is -0.377 (inactive); in assay [9], 0.00499 (inactive). Moreover, the NADPH fluorescence slope in assay [7] is -9.2e-05 (inactive). Besides, the slope in assay [8] is 0.0045 (inactive). The call in assay [10] was inactive.
